Where “and” joins values, the source holds several entries; their conditions need not be identical. Identical values can stand only once. Screen size: about 340,000 compounds; about 6,900 (2%) were called active. Cut-off read from the data, not from the text of the source: active = inhibition above about 30%; inactive = below that, where a call was filed. Many of the other results were omitted from the sample, so actives are more common in it than they were. A structure can be active in one record and inactive in another.
Molecular target: D(2) dopamine receptor (Homo sapiens) (UniProt P14416)
Test: HTS Assay for Allosteric Antagonists of the Human D2 Dopamine Receptor: Primary Screen for Antagonists; note: 0% is about no effect
Details: HEK293 TREx D2 cells, calcium flux, dopamine EC80; at 10 µM; stronger effect = higher value
How it was run: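 Measurement of antagonist activity uses fluorescent calcium dye in inducible HEK293 T-REx D2 cells: 10 s baseline, compound addition with 180 s read, EC80 dopamine addition with a further 180 s read.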

Chain of D(2) dopamine receptor (Homo sapiens) (P14416 whole entry, looked up): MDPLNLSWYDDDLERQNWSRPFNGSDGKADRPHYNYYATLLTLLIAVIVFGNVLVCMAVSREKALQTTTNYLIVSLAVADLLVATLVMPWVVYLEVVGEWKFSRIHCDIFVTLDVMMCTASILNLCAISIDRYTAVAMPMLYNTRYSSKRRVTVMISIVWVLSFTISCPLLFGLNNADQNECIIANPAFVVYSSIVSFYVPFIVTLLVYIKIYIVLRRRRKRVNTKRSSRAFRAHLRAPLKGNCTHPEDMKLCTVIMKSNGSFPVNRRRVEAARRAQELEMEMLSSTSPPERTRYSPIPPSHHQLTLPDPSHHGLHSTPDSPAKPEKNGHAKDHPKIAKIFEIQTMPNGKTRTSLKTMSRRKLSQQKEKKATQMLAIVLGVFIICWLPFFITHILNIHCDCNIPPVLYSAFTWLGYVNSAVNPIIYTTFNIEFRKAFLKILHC

Row | SMILES | inhibition
1 | O=C(CSc1nc2ccccc2[nH]1)N/N=C/C=C\c1ccccc1[N+](=O)[O-] | -1.1% (inactive)
2 | O=C(Nc1ccccc1F)c1ccc(S(=O)(=O)N2CCCCCC2)cc1 | -10.1% (inactive)
3 | CC(C)(C)c1ccc(S(=O)(=O)N2CCN(C(=O)c3ccc4c(c3)C(=O)N(Cc3ccncc3)C4=O)CC2)cc1 | -6.14% (inactive)
4 | C#CCOCCOCCOCCNc1nc(N2CCN(C(=O)Cn3cc(CCCCN)nn3)CC2)nc(N2CCN(C(=O)[C@H](CCCCN)n3cc(CCC(=O)O)nn3)CC2)n1 | -10.9% (inactive)
5 | CC(C)NC(=O)NC(=O)CSc1nnc(-c2ccccc2F)n1N | 26% (inactive)
6 | COc1ccc(N2CCN(C(=O)COC(=O)c3cccc(S(=O)(=O)Nc4ccccc4OC)c3)CC2)cc1 | 3.16% (inactive)
7 | CC(CCc1ccccc1)NCC(O)c1cccc([N+](=O)[O-])c1 (stereo not given) | 58.8% (active)
8 | CCOc1ccc(-c2nc(N)ncc2-c2ccccc2OC)c(O)c1 | 34.9% (active)
9 | CCOC(=O)N1CCN(c2c(NCCN3CCN(c4ccccc4F)CC3)c(=O)c2=O)CC1 | -8.27% (inactive)
10 | Cc1ccc(C(=O)OCC(=O)NCc2cc(C)c(O)c(C)c2)cc1S(=O)(=O)N1CCCCC1 | 14.2% (inactive)
11 | Cc1cc(F)ccc1S(=O)(=O)Nc1ccc(C(=O)N(C)Cc2ccco2)cc1 | 2.47% (inactive)
12 | Cc1ccc(C)c(OCC(=O)N2CCN(C(=O)c3ccco3)CC2)c1 | -1.29% (inactive)
13 | Cc1ccc(C)c(OCC(=O)NNC(=O)C2CCC2)c1 | -10.9% (inactive)
14 | Cc1cccc(NS(=O)(=O)c2cccc(C(=O)NNC(=O)c3ccccc3O)c2)c1 | -12.1% (inactive)
15 | COc1ccc(N2CCN(Cc3ccc(Br)s3)CC2)cc1 | -12.7% (inactive)
16 | CCC(=O)c1cc(F)ccc1OCC(=O)Nc1ccc2c(c1)OCCO2 | -15.9% (inactive)
17 | COc1ccc(OC)c(CNC(=O)C2CCCN(c3nc4ccccc4o3)C2)c1 (stereo not given) | -3% (inactive)
18 | CNS(=O)(=O)c1cccc(C(=O)OCC(=O)N2c3ccccc3NC(=O)C2(C)C)c1 | -3.21% (inactive)
19 | CCCc1nc2ccccc2c(C(=O)OCC(=O)c2ccc3c(c2)NC(=O)CO3)c1CC | -8.13% (inactive)
20 | S=C(Nc1cccc(Cl)c1)Nc1ccc2c(c1)OCCO2 | 3.88% (inactive)

Row | SMILES | inhibition
21 | CN(C)C(=O)c1nc2ccc(Cl)cn2c1CN1CCN(c2ncccn2)CC1 | -10.8% (inactive)
22 | Cn1c(=O)[nH]c(=O)c2c1nc(N(CCO)Cc1ccccc1)n2Cc1ccccc1Cl | 73.5% (active)
23 | Cc1ccc(NC(=O)C(c2ccccc2)N2CCN(C(=O)c3ccco3)CC2)cc1 (stereo not given) | -0.875% (inactive)
24 | COc1ccc(Nc2cc(Cl)ccc2C(=O)O)cn1 | 9.54% (inactive)
25 | C[C@H]1[C@H]2c3nc4ccccc4n3C[C@H]1ON2C1CCCCC1 | 31% (active)
26 | Cc1n[nH]c(=O)c2c(NC(=O)COC(=O)c3ncc(Cl)c(Cl)c3Cl)oc(C)c12 | -6.33% (inactive)
27 | Cc1nn(CC(=O)N2CCCCC2)c(=O)c2nn(-c3ccccc3)c(C)c12 | 20.3% (inactive)
28 | C=CCSc1ccc(S(=O)(=O)N2CCN(C)CC2)cn1 | 6.94% (inactive)
29 | CCN(CC(=O)Nc1ccc(S(=O)(=O)N2CCCC2)cc1)CC(=O)Nc1cccc(OC)c1 | -1.82% (inactive)
30 | Cc1ccc(C(=O)NNC(=O)c2ccc3c(c2)OCCO3)cc1 | 20.3% (inactive)
31 | Cc1ccc(S(=O)(=O)N2CCN(c3ccccc3)CC2)cc1C | 26.6% (inactive)
32 | NS(=O)(=O)c1ccc(NC(=O)COC(=O)CCc2c[nH]c3ccccc23)cc1 | 2.49% (inactive)
33 | CCc1nn(CCCN2CCN(c3cccc(Cl)c3)CC2)c(=O)n1CCOc1ccccc1 | 10.2% (inactive) and 47% (active)
34 | Cc1ccc(NC(=O)COC(=O)CNC(=O)c2ccc(Cl)cc2Cl)cc1S(=O)(=O)N1CCOCC1 | -10.2% (inactive)
35 | CCN(CC(=O)Nc1cc(Cl)ccc1C)C(=O)Cn1c(=O)cnc2ccccc21 | 17.9% (inactive)
36 | Cc1cc(C(=O)OCC(=O)Nc2ccccc2Cl)c(C)o1 | 3.84% (inactive)
37 | COCCNCCOCCOc1cccc(OC)c1 | -3.27% (inactive)
38 | O=C(CN1CCC(O)(c2ccccc2)CC1)Nc1ccc2c(c1)OCCO2 | 94.9% (active)
39 | Cc1ccc(NC(=O)Nc2cccc(C(F)(F)F)c2)nc1 | -7.91% (inactive)
40 | CCOC(=O)c1c(C)[nH]c(C2=NNC(=NC(C)COC)SC2)c1C (stereo not given) | 36% (active)

Row | SMILES | inhibition
41 | O=C(Nc1ccc(F)cc1)N1CCN(c2ccc(F)cc2)CC1 | -1.72% (inactive)
42 | COc1cc2[nH]c(=O)n(CCC(=O)NC3CCN(Cc4ccccc4)CC3)c(=O)c2cc1OC | -8.24% (inactive)
43 | CC(=O)NC12CC3CC(C1)CC(C(=O)N1CCN(C(=O)c4ccco4)CC1)(C3)C2 | -36.2% (inactive)
44 | CCCCN(C(=O)CSCC(=O)Nc1ccc(OC)cc1)c1c(N)n(CCC)c(=O)[nH]c1=O | 9.85% (inactive)
45 | CC(=O)c1c(C)c[nH]c1C | 31.1% (active)
46 | CCOC(=O)COc1ccc([N+](=O)[O-])cc1 | 5.2% (inactive)
47 | COc1cccc(-n2c(Cc3cc(=O)[nH]c(=O)[nH]3)nnc2SCC(=O)Nc2ccccc2)c1 | -4.57% (inactive)
48 | CN(C)CCOCCOc1ccc(Cl)c2ccccc12 | -4.55% (inactive)
49 | O=C(COC(=O)c1ccccc1SCC(=O)NC1CCCCC1)NC1CCCCC1 | -0.864% (inactive)
50 | CCCc1cc(=O)[nH]c(SCC(=O)N2CCN(S(=O)(=O)c3ccc(C)cc3C)CC2)n1 | 40.9% (active)
51 | Cc1ccc2nc(NC(=O)CSc3nc(=O)n(CCCN(C)C)c4c3CCC4)sc2c1 | 7.56% (inactive)
52 | COc1ccccc1S(=O)(=O)NCc1ccc(C(=O)N(C)Cc2ccc(F)cc2)cc1 | -9.99% (inactive)
53 | COc1cc(C(C)=O)ccc1OC(C)C(=O)Nc1ccc(S(=O)(=O)N2CCCC2)cc1 (stereo not given) | -10.1% (inactive)
54 | O=C(CN1C(=O)NC2(CCOc3ccccc32)C1=O)NCc1ccc(F)cc1 (stereo not given) | 26.3% (inactive)
55 | CCC(C)(C)NC(=O)/C=C/c1cc(OC)c(OC)c(S(=O)(=O)N2CCc3ccccc32)c1 | 40.9% (active)
56 | OCC[C@H]1C[C@@H](O)[C@H](O)[C@]2(OCCCc3ccccc32)O1 | 5.04% (inactive)
57 | CCN(C(=O)CSc1nc2ccccc2n1CC)C1CCS(=O)(=O)C1 (stereo not given) | 8.24% (inactive)
58 | COc1cccc(N2CC(NS(=O)(=O)c3ccc(Cl)cc3)CC2=O)c1 (stereo not given) | 12% (inactive)
59 | COc1c(O)ccc2c1CN1CCc3cc4c(cc3C1C2)OCO4 (stereo not given) | 74.1% (active)
60 | O=C(CCc1nnc(CCCCc2ccccc2)o1)NC(c1cccnc1)C(F)(F)F (stereo not given) | 32.7% (active)

Source: PubChem BioAssay AID485344 (National Center for Advancing Translational Sciences (NCATS), 2010)
